PKA-R1A activ: PKA-R1A complex activation | 0.083% of 340,000 active | PKA-R1A dissociation, Cy5-IP20 fluorescence polarization; scaled: DMSO 0%, 113 µM cGMP 100% | activation, % at 11.4 µM | P00514+P68181;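 active means percent activation above the mean of all tested compounds plus 3 SD, cut at about 19% in these data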;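 further: higher means more PKAc released from R1A so a rise in polarization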
CHT inh: human CHT choline transport inhibition; Q9GZV3; CHT-expressing cells, membrane potential dye, choline response; stronger effect = lower value; B-score at 10 µM; 0.86% of 310,000 active; AID 488975;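 active means B-score over 3 SD under the library average, and starting fluorescence ratio not unusually high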;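 further: choline stimulus applied at its EC90 after an EC20 pre-addition; B-score computed on integrated fluorescence ratio after choline addition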
CHT allo act: human CHT allosteric activation; AID 488977; B-score at 10 µM; CHT-expressing cells, membrane potential dye, choline EC20; stronger effect = higher value; LV-AA mutant CHT in HEK293 cells; Q9GZV3; 0.49% of 310,000 active;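 active means initial fluorescence not abnormally high and integrated response B-score, plate-corrected, over 3 SD above library mean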
ANO1 block: blocks the mouse calcium-activated chloride channel TMEM16A; normalized B-score (activity score, 25-100; higher = stronger inhibition) at 10 µM; HEK293 TMEM16A/YFP iodide influx fluorescence, ionomycin; Q8BHY3; 1.2% of 310,000 active; AID 588511;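 active means ratio plate-corrected score three or more library SD toward inhibition, starting fluorescence score within five deviations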;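 further: score derived from kinetic fluorescence span divided by baseline fluorescence per well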
Target sequence (Q8BHY3 whole entry, looked up): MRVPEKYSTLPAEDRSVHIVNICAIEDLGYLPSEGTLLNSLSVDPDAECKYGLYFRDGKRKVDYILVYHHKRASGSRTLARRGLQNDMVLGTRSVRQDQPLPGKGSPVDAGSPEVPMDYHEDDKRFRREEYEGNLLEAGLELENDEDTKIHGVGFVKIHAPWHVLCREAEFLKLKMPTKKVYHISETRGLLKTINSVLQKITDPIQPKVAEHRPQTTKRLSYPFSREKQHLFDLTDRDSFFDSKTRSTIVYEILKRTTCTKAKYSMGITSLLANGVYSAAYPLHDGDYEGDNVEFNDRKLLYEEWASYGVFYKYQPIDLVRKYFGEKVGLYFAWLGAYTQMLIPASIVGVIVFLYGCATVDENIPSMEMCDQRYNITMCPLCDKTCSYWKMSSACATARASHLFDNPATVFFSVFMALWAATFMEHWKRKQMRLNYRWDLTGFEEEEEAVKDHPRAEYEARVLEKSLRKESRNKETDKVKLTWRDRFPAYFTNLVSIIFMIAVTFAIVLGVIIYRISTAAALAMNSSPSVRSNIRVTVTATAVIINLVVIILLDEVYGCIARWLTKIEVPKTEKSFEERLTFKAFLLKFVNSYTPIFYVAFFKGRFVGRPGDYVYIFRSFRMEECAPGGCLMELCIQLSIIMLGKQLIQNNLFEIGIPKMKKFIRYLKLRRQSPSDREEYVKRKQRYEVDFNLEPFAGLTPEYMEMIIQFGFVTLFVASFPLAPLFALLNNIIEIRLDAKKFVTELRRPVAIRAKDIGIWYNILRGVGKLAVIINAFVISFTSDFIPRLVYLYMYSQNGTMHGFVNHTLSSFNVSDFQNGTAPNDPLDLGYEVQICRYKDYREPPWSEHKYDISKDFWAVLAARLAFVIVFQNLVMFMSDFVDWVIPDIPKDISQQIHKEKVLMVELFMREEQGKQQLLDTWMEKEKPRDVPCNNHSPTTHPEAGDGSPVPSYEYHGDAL
ANO1 activ: activates or potentiates the mouse TMEM16A chloride channel. AID 623877. B-score at 10 µM. Q8BHY3. 0.3% of 340,000 active. HEK293 TMEM16A/YFP-H148Q/I152L, iodide quench fluorescence; stronger effect = lower value;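 active means fluorescence-ratio B-score plate-corrected deviation score at least 3 library SD below zero, with starting fluorescence score within 5 deviations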;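 further: channel opened by trigger with iodide after compound preincubation; score built on the fluorescence ratio of max minus min over baseline; more negative score means more quench and so TMEM16A activation or potentiation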
PKA-R2B activ: activators of human PKA-R2B complex; AID 504700; activation, % at 11.4 µM; 0.079% of 340,000 active; PKA-R2B holoenzyme dissociation, Cy5-IP20 fluorescence polarization; R2B truncated from residue 108, S112A mutant; 0% DMSO only, 100% 113 µM cGMP; P22694+P31323;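 active means activation above a cutoff set at the mean over all compounds plus 3 SD, cut at about 18% in these data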;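 further: higher means more holoenzyme dissociation and a rise in polarization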
TMEM16A reconf: re-confirmation of mouse TMEM16A chloride channel inhibitors. shares compounds with ANO1 block. HEK293 TMEM16A/YFP-H148Q, iodide quench fluorescence; ionomycin added to raise cell calcium. inhibition, % at 10 µM. 39% of 2,300 active. AID 652189;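 active means mean duplicate percent inhibition, scaled so buffer wells are 0 and the reference blocker 100, over three buffer SD above buffer mean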
HEK293 Ca mobil: counter-screen for TMEM16A inhibitors: effect on calcium mobilization; shares compounds with ANO1 block; calcium response (% of ionomycin), % at 10 µM; TMEM16A/YFP HEK293, Fluo4 calcium mobilization; 2% of 2,300 active; AID 652231;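 active means duplicate-averaged calcium signal over 20% of the ionomycin maximum, relative to buffer baseline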;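 further: each well's signal is peak minus trough fluorescence divided by its pre-addition baseline; 0% = buffer wells and 100% = ionomycin wells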
YFP-HEK293 quench: counter-screen for TMEM16A inhibitors: effect in parental YFP-HEK293 cells | iodide YFP quench, ionomycin | AID 652233 | 2,300 tested, under 10 active | shares compounds with ANO1 block | YFP ratio F(max-min)/F0 at 10 µM;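 active means yellow fluorescent protein signal ratio exceeding the buffer control mean by over 5 SD of those controls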;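 further: ratio is mean of duplicate wells from kinetic YFP trace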
ClC-1 inh: selectivity of TMEM16A inhibitors: inhibition of rat ClC-1 chloride channel; shares compounds with ANO1 block; CHO ClC-1-YFP, iodide influx fluorescence quench; iodide control reads 0, buffer control 100; ratio percent, % at 10 µM; 2,300 tested, under 10 active;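 active means duplicate-mean ratio percent above the mean of iodide-only control wells, which defines zero, plus 5 of their SD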;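 further: higher percent means stronger block of ClC-1 iodide influx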
The depositor's hits bear a star; i = inactive; . = not tested or not shown. Only some compounds are listed: those with a hit (about 2.5% of all), similar ones and a draw of the others.

SMILES	PKA-R1A activ	CHT inh	CHT allo act	ANO1 block	ANO1 activ	PKA-R2B activ	TMEM16A reconf	HEK293 Ca mobil	YFP-HEK293 quench	ClC-1 inh
CCCCCOC(=O)CSc1nnc(-c2cc(OC)c(OC)c(OC)c2)o1	2	i	i	25*	i	3	i	i	-1.1	-9
COc1ccccc1CNc1ncnc2sccc12	-7	i	i	25*	i	-22	i	i	-0.89	-15
O=C(CCc1ccccc1)Nc1ccccc1F	-1	i	i	100*	i	-8	i	i	-1	-4
CCOc1cc(C(=O)NCCC(=O)N2CCC3(CC2)NCCc2[nH]cnc23)cc(OCC)c1OCC	-3	i	i	i	i	-5	.	.	.	.
Clc1ccc(OCCN2CCN(c3ncnc4sccc34)CC2)cc1	-2	i	i	100*	i	-9	16%*	i	-1.2	-32
CC1(C(=O)OCC(=O)Nc2ccc3ccccc3c2)CC1(Cl)Cl (configuration not stated)	-4	i	i	25*	i	-11	i	i	-0.81	-17
COc1ccccc1-c1ccc(SCc2ccc(F)cc2)nn1	2	i	i	100*	i	1	i	i	-0.99	-14
N#CC1(Nc2cccc(Br)c2)C(=O)Nc2ccccc21 (configuration not stated)	7	i	i	100*	i	8	64%*	i	-0.9	-13
Cc1c(/C=N/NC(=O)c2ccccc2O)c2ccccn2c1C(=O)c1ccc(F)cc1	-11	i	i	100*	i	-7	34%*	i	-0.92	-14
CS(=O)(=O)Nc1cccc(C(=O)OCCCOc2ccc(F)cc2)c1	-14	i	i	i	i	0	.	.	.	.
O=C(CSc1nc2ccccc2[nH]1)N1CCN(c2ccccc2)CC1	1	i	i	i	i	-2	.	.	.	.
CCOC(=O)C1=C(N)Oc2cc(O)ccc2C1c1cccc(Cl)c1 (configuration not stated)	-16	i	i	i	i	6	.	.	.	.
CCCSc1nc(C)cc(C)c1S(=O)(=O)c1ccccc1C	0	i	i	100*	i	-6	i	i	-1.3	-4
O=C1N(Cc2ccccc2F)c2ccccc2C12OCCCO2	-5	i	i	100*	i	-4	i	i	-1.1	-9
CCCCN(CCCC)C(=O)CN(C)S(=O)(=O)c1ccc2c(c1)n(C)c(=O)c(=O)n2C	-5	i	i	i	i	5	.	.	.	.
Cc1ccc(C)c(NC(=O)c2ccccc2O)c1	-11	i	i	25*	i	-11	36%*	i	-1.1	-2
COc1ccccc1N1CCN(c2ccc3ccccc3n2)CC1	0	i	i	i	i	14	.	.	.	.
CCOC(=O)N1CCN(c2nc(-c3ccc(Cl)cc3)cs2)CC1	-9	i	i	i	i	-14	.	.	.	.
Cc1cccc(CN2C(=O)N/C(=C/c3ccc(C)s3)C2=O)c1	-6	i	i	i	i	10	i	i	-0.84	8
Cc1ccc(S(=O)(=O)N2CCOCC2)cc1NC(=O)COC(=O)/C=C/c1ccc(F)cc1	8	.	.	.	i	-6	.	.	.	.
CSc1ccc(C(=O)C2CCCN(C(=O)c3ccc4c(c3)no[n+]4[O-])C2)cc1 (configuration not stated)	-6	i	i	i	i	-7	.	.	.	.
CN1CCN(CC(=O)Nc2nc(-c3ccccc3)cs2)CC1	3	i	i	i	i	3	.	.	.	.
COC(=O)c1cc([N+](=O)[O-])c(-n2cncn2)c([N+](=O)[O-])c1	1	.	.	.	i	-10	.	.	.	.
CCC(C)C(CO)NCCCn1cnc(C(=O)Nc2ccc(C)c(C)c2)n1 (configuration not stated)	2	.	.	.	.	-2	.	.	.	.
Cc1ccc(-c2csc(N3CCN(S(=O)(=O)c4ccc5c(c4)NC(=O)CO5)CC3)n2)cc1	-8	i	i	i	i	1	.	.	.	.
SMILES	PKA-R1A activ	CHT inh	CHT allo act	ANO1 block	ANO1 activ	PKA-R2B activ	TMEM16A reconf	HEK293 Ca mobil	YFP-HEK293 quench	ClC-1 inh
O=C(CS(=O)(=O)c1ccccc1)Nc1nc(-c2ccccc2)cs1	-8	i	i	i	i	-4	.	.	.	.
CC1CCCN(C(=O)C(C)Sc2nc(-c3ccccc3)cc(C(F)(F)F)n2)C1 (configuration not stated)	-3	i	i	100*	i	3	i	i	-1.1	-16
Fc1ccc(-c2csc(N3CCC(c4ccccc4)C3)n2)cc1 (configuration not stated)	-2	i	i	100*	i	3	i	i	-0.87	-10
COc1ccc(CCCc2nnc(SCC(=O)Nc3cccc(C)c3)o2)cc1	-7	i	i	25*	i	0	18%*	i	-1	-14
COc1cccc(NC(=O)CN(C)C(=O)c2ccc(-n3cncn3)c([N+](=O)[O-])c2)c1	1	.	.	.	i	3	.	.	.	.
CCOc1ccc(NC(=S)NNC(=S)Nc2cccc(C(F)(F)F)c2)cc1	5	i	i	i	i	-12	.	.	.	.
CC(C(=O)O)c1ccc2c(c1)[nH]c1ccc(Cl)cc12 (configuration not stated)	7	i	i	25*	i	-4	i	i	-1	-15
CCn1c(COc2ccc(Cl)cc2)nnc1SCc1nc2ccccc2[nH]1	2	i	i	i	i	1	.	.	.	.
CC(C)CCN1C(=O)c2ccc(C(=O)Nc3ccccc3C(=O)O)cc2C1=O	-3	i	i	25*	i	-5	i	i	-1.1	-9
Cc1ccc(CNC(=O)CCNS(=O)(=O)c2cccc3nsnc23)cc1	4	i	i	100*	i	0	i	i	-0.74	-3
Cc1ccc(NC(=O)COc2coc(CN3CCN(Cc4ccccc4)CC3)cc2=O)cc1	-2	i	i	25*	i	-1	i	i	-0.99	-10

Screening data as filed in PubChem.
